High-throughput results as filed in PubChem BioAssay.
Hits are enriched below; roughly 2.4% of the tested compounds scored in any of these assays.
LT uptake inh – inhibitors of anthrax lethal toxin internalization | AID 912 | Potency, µM (doses to about 40 µM), inactives show top-dose activity change, negative = inhibition, most hits filed as inhibitors | actives 0.67% (n = 70,000) | Cells, anthrax lethal toxin internalization, FRET ratio (460/530); note: % is set by controls: 0 for no effect and ±100 for the full control effect; nearly all actives have a fitted effect of over 50% in size
Prx2 Sm inh – inhibitors of Schistosoma mansoni peroxiredoxin 2 | S. mansoni Prx2 activity coupled to TGR/GSH (TGR is thioredoxin glutathione reductase), NADPH fluorescence loss, qHTS | Potency, µM | actives 0.07% (n = 65,000) | AID 448
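Enzyme mix: 100 uM NADPH, 25 nM TGR, 700 uM GSH, 50 nM Prx2 in 100 mM phosphate pH 7.4, 10 mM EDTA, 0.01% Tween-20. 15 min RT with compound; NADPH/GSH added, H2O2 starts reaction; NADPH fluorescence read 8 min.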
AmpC det inh – blocks E. coli AmpC beta-lactamase in presence of detergent; P00811; purified AmpC, nitrocefin hydrolysis with detergent; Potency, µM (titrated, usually from 28.7 µM), for the others: top-dose activity change, negative = inhibition; actives 0.09% (n = 71,000); AID 584; active = well fitted curve in the direction sought with a large enough effect; inconclusive = small, poorly fitted or top-dose-only effect; note: % is set by controls: 0 for no effect and ±100 for the full control effect
Target sequence (P00811 whole entry, looked up): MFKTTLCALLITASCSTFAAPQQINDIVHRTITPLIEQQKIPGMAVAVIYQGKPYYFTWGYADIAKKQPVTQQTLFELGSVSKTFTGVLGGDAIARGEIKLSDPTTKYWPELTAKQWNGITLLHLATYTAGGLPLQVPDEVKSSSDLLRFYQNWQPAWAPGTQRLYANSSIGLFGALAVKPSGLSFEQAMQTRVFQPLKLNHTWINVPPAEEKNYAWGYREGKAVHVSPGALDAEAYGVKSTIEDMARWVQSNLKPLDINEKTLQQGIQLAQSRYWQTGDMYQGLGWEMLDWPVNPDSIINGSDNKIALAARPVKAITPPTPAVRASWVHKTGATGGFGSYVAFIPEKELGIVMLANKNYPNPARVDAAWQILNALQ
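E. coli AmpC (5.3 nM) in 20 mM phosphate pH 7.0 with 0.01% Triton X-100, preincubated 15 min RT with compound; nitrocefin (2 uL of 800 uM stock) hydrolysis followed by 480 nm absorbance every 20 s over 4 min.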
AmpC inh no det – inhibitors of E. coli AmpC beta-lactamase without detergent. P00811. AmpC nitrocefin hydrolysis, absorbance 480 nm, no detergent. Potency, µM (titrated, usually from 28.7 µM), without a hit: at the top dose activity change, negative = inhibition. actives 1.8% (n = 71,000). AID 585; note: % of control where 0% means no effect
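Enzyme, pH 7.0 phosphate. Compound titrations were pre-incubated with AmpC for 15 min at room temperature before nitrocefin (stock 800 uM) addition; product formation was recorded at 480 nm every 20 s for 4 min.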
Active calls of the source: *; ? = inconclusive; . = not tested or not shown; [ ] = remark or other dose. Unless noted, calls come from the whole dose curve. Potency is the fitted concentration of half-maximal effect.

SMILES | LT uptake inh | Prx2 Sm inh | AmpC det inh | AmpC inh no det
CCN(CC)S(=O)(=O)c1ccc(-c2nnc3sc4cccc(C)c4n23)cc1 | ? | >57 | 14.0% | 3.98µM*[single pt active]
CC(=O)c1ccc(OCC(O)CN2C(C)(C)CC(O)CC2(C)C)cc1 (stereo not drawn) | 0.5% | >57 | 13.9% | 3.98µM*[single pt active]
Cc1ccc2c(c1)N(CC(=O)NCC1COc3ccccc3O1)C(=O)CO2 (stereo not drawn) | -7.3% | >57 | 9.6% | 48.6%
C[C@H](Br)C(=O)c1ccc2cc(Br)c3ccccc3c2c1 | -9.3%[8 µM] | >57 | -3.6%[5.75 µM] | 16.3%[5.75 µM]
C=C(C)[C@H]1Cc2c(ccc3c2O[C@H]2COc4cc(OC)c(OC)cc4[C@@H]2C3=O)O1 | ? | >57 | -2.7% | 115.0%
COc1ccc(/C=C(\C#N)C(N)=O)c(OC)c1 | 1.9%[8 µM] | >57 | 0.0%[5.75 µM] | -9.4%[5.75 µM]
COc1cc(SC)ccc1C(=O)Nc1ccc2c(c1)OCCO2 | 10µM* | >57 | 5.4% | 29.0%
O=C1Nc2ccccc2C2(CCN(CCc3ccc(C(F)(F)F)cc3)CC2)O1 | 10µM* | . | . | .
